# Compounds with a hit are over-represented: about 3.7% of the library has one in this group of screens.
# MazF activator = activators of E. coli MazEF toxin-antitoxin RNase. P0AE70. FAM/BHQ RNA-DNA oligo cleavage fluorescence, 5 h. 350,000 tested, 0.32% active. activation, % at 20 µM; in the data active = activation above about 50%
# BoNT-F LC inh = blocks Botulinum neurotoxin F light chain protease; Multiplex microsphere protease cleavage assay, flow cytometry; inhibition, % at 10 µM; 360,000 tested, 0.22% active; AID 588497; in the data active = inhibition above about 35%, passing the limit was not always enough; inconclusive = no clear call, values can overlap the other calls; also: plate controls were buffer without enzyme for full effect and enzyme alone for no effect
# BoNT A protease = inhibitors of Botulinum neurotoxin A light chain protease | 360,000 tested, 0.17% active | multiplex microsphere protease substrate cleavage, flow cytometry | AID 588499 | inhibition, % at 10 µM; also: plate controls were buffer without enzyme for full effect and enzyme alone for no effect
# Autofluor counter = counter-screen for toxin protease inhibitors: compound fluorescence | 360,000 tested, 3.1% active | compound autofluorescence counterscreen, microsphere flow cytometry; active compounds read high | fluorescence intensity (test concentration not listed); in the data active = fluorescence intensity above about 16000; inconclusive = no clear call, values can overlap the other calls
# Anthrax LF inh2 = inhibitors of Bacillus anthracis lethal factor protease; P15917; inhibition, % at 10 µM; 360,000 tested, 0.12% active; multiplex microsphere protease cleavage assay, LF; also: plate controls were buffer without enzyme for full effect and enzyme alone for no effect
# Target sequence (P15917 whole entry, looked up): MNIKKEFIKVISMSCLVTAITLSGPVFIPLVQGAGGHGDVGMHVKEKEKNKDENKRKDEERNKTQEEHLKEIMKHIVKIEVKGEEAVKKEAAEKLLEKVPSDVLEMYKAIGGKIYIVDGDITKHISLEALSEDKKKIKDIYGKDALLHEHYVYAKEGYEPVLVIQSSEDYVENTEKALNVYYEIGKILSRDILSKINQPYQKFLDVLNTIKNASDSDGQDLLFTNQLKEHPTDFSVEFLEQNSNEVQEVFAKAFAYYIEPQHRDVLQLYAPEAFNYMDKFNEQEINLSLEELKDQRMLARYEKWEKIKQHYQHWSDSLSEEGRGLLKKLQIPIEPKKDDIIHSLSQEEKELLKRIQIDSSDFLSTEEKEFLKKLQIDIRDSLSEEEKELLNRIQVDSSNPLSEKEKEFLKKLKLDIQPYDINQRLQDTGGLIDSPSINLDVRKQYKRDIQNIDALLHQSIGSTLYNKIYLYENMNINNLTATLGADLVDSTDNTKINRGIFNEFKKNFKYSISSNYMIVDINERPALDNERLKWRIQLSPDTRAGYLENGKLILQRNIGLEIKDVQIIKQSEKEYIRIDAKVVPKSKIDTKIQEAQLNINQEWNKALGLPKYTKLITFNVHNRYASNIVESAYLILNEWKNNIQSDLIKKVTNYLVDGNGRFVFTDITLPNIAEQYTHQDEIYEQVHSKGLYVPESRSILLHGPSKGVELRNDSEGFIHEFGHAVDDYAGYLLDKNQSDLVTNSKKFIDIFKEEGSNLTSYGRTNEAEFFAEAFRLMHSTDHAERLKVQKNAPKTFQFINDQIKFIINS
# * = called active by the depositor; ? = inconclusive; . = not tested or not shown. Rule as the data show it, unless noted: active = inhibition above about 30%; inconclusive = no clear call, values can overlap the other calls; inactive = below that.
SMILES,MazF activator,BoNT-F LC inh,BoNT A protease,Autofluor counter,Anthrax LF inh2
CNC(=O)c1cc(S(=O)(=O)N(C)C)ccc1Cl,-0.3,0.5,0.7,22686*,-2.5
Brc1cccc(-c2nnc3sc(CN4CCCCC4)cn23)c1,-1.5,-7.4,-0.1,9738,0.4
CCC(NC(=O)c1ccccc1NC(=O)C(C)(C)C)C(=O)N1CCCC1 (centres undefined),5.5,-14.2,-4.3,3863,4.2
CCOc1ccccc1-n1c(COc2ccc(C)cc2)nnc1SCC(N)=O,-2.1,0.5,0.8,22748*,-2.2
COc1ccccc1OCCCn1c(=O)oc2ccccc21,-1.2,1.5,0.6,4383,-1.3
COc1ccc(CCC(=O)NCC23CC4CC(CC(C4)C2)C3)cc1,-1.7,7.5,-1.8,3970,13.8
O=C(CS(=O)c1cccc(Cl)c1)Nc1ccccc1Cl (centres undefined),6.0,-1.5,?,22003*,-2.0
COc1cccc(C2C(C(=O)OC(C)C)=C(C)Nc3ncnn32)c1 (centres undefined),0.0,-5.1,?,20726*,-10.1
CC(C)(C)NC(=O)CSc1nnc(Cc2ccc3c(c2)OCO3)n1C1CCCCC1,-8.2,-4.8,-2.1,20511*,-5.2
CCOC(=O)N1CCN(Cc2nc3c(c(=O)[nH]c(=O)n3C)n2Cc2cc(C)ccc2C)CC1,-0.5,2.1,?,20382*,2.1
O=C(O)/C=C/c1ccccc1Oc1ccccc1,1.1,-2.2,0.9,6517,7.9
NCCc1nnc(SCC(=O)Nc2ccc(Br)cc2)o1,6.0,-3.5,-0.2,5786,-3.8
CCN(CC)C(=O)C1CCCN(C/C=C/c2ccccc2)C1 (centres undefined),-15.1,-6.3,-5.8,25287*,-2.2
COc1cc(C2NC(=O)NC(c3ccccc3)=C2C(C)=O)ccc1OCC#N (centres undefined),-15.9,-0.7,0.7,23457*,-1.5
CCOc1ccc(C2SCC(=O)Nc3c2c(=O)[nH]n3C2CCCCCC2)cc1 (centres undefined),-3.6,-7.9,?,24510*,-6.0
COc1cc(NC(=O)c2ccc(F)cc2)c(OC)cc1Cl,-2.4,-5.1,1.4,3461,-1.3
CCOC(=O)Nc1ccc(S(=O)(=O)NCCCN2CCOCC2)cc1,-2.8,-3.3,-2.2,17393*,-3.4
CC(C)n1c(CCCO)nc2ccccc21,6.5,-7.5,-4.2,24524*,-1.0
Cc1ccc(C(=O)Nc2cccc(C(=O)N/N=C/c3ccc(F)cc3)c2)cc1,63.4*,6.4,-1.3,3414,-8.0
N#C/C(=C/c1ccc(-c2ccc(S(N)(=O)=O)cc2)o1)C(=O)Nc1ccccc1,101.2*,-5.9,0.3,2461,1.4
CCC1(CC)NC(=O)N(CC(=O)N2CCN(c3ccccc3F)CC2)C1=O,4.6,1.6,0.6,8710,5.4
C=CCNC(=S)NNC(=O)c1cccn(Cc2ccc(Cl)cc2Cl)c1=O,-10.1,-3.7,?,22647*,-1.9
CCOC(=O)Cc1csc(NC(=O)CSc2nnc(-c3ccc(OC)cc3)n2C)n1,0.7,-3.9,?,20591*,0.4
CCN(C(=O)c1ccc(Cl)c([N+](=O)[O-])c1)c1ccccc1,1.5,-13.9,0.1,3687,-8.9
CC(Oc1ccccc1)c1ccnn1S(=O)(=O)c1ccccc1 (centres undefined),2.7,8.1,0.6,4105,-4.1
SMILES,MazF activator,BoNT-F LC inh,BoNT A protease,Autofluor counter,Anthrax LF inh2
COc1cc(C(=O)N(Cc2ccco2)Cc2cc3ccccc3[nH]c2=O)cc(OC)c1OC,-0.1,-3.6,?,23180*,-1.2
Nc1ccccc1-c1ccc([N+](=O)[O-])cc1,9.6,4.5,0.5,3772,-2.2
COc1cccc(C(=O)NCc2ccc(N3CCN(C(=O)OC(C)(C)C)CC3)cc2)c1,11.2,2.4,1.1,20260*,-1.4
O=c1c2sccc2n(Cc2cccc(F)c2)c(=O)n1-c1ccc(F)cc1,-1.2,4.2,-0.2,2719,-2.1
O=C(Nc1cccc(C(F)(F)F)c1)Nc1nnc([C@@H]2C[C@H](O)[C@@H](CO)O2)s1,.,0.8,0.4,3363,2.5
CCS(=O)(=O)Nc1ccc(C2=NN(C(=O)c3ccco3)C(c3cccc(F)c3)C2)cc1 (centres undefined),6.9,-4.8,-0.4,2506,0.0
Cc1csc2nc(O)c(C(=O)NC3CCCCCC3)c(=O)n12,3.3,-81.4,-49.3,18119*,-15.5
CCCn1c(SCC(=O)Nc2cccc(C)n2)nc2c1c(=O)n(C)c(=O)n2C,-2.2,-2.1,0.0,4659,-9.1
Cc1nn(-c2ccccc2)c(C)c1CNC(=O)c1ccc(S(=O)(=O)NCc2ccco2)cc1,-1.4,-1.9,0.2,3841,-3.7
CCCn1c(SCC(=O)N2CCCc3ccccc32)nc2c1c(=O)n(C)c(=O)n2C,-0.3,-5.4,-1.5,21086*,-3.5
COc1ccc(NC(=O)C2(C)CCN2Cc2ccc3ccccc3c2)cc1OC (centres undefined),.,0.9,-0.2,3846,1.6
CCC1(c2ccccc2)NC(=O)N(CC(=O)Nc2ccc(N3CCOCC3)cc2)C1=O (centres undefined),1.0,-2.3,0.0,7014,-0.5
c1n[nH]c(SCCCCSc2ncn[nH]2)n1,5.5,.,.,.,.
CCOC(=O)N1CCN(C(=O)c2ccccc2NC(=O)c2ccccc2Cl)CC1,-6.8,-3.1,-0.2,5318,-1.8
CCN1CCCC1CN=Cc1c(O)n(-c2ccccc2)c(=O)c2ccccc12 (centres undefined),-15.2,3.8,?,27436*,3.8
CCCSc1nc(C)cc(=O)[nH]1,1.6,?,-1.1,2690,-8.9
Cc1ccccc1Cn1c(C)c(C(=O)NCC(C)C)sc1=O,.,4.4,0.0,3267,0.5
CCOC(=O)N1CCN(C(=O)CN(c2cccc(OC)c2)S(C)(=O)=O)CC1,-6.1,3.6,?,19270*,3.7
COCCn1c(=NC(=O)c2cc(-c3cccs3)nc3ccccc23)sc2cc(S(N)(=O)=O)ccc21,-17.1,2.1,34.3*,2383,12.4
COC(=O)c1cc(C(=O)Nn2cnnc2)cc([N+](=O)[O-])c1,6.0,9.3,2.6,3375,2.6
COc1ccc(C(=O)NCc2c(C)oc(C)c2C(=O)O)cc1,8.4,36.4*,1.4,3063,-4.4
CN(C(=O)c1ccccc1NC(=O)C(F)(F)F)c1ccccc1,8.2,10.1,9.9,19216*,-6.2
Cc1ccc(NC(=O)c2cc(-n3cnnc3)ccc2Cl)cc1,2.2,-2.5,-1.1,16625*,-1.1
CCc1nc2ccc(C(=O)N(CC)CCN(C)C)cn2c1N(C)Cc1nccs1,.,-3.2,-0.1,3497,-2.2

# Screening data deposited in PubChem by several laboratories.
